Source: PubChem BioAssay (NCATS)
Results filed as inconclusive are left out. A call without a number means that no potency is given here. Activity calls are given as the source filed them. Calls follow the shape of the dose curve; as a rule, active = well fitted inhibition curve with a large enough effect; inconclusive = small, poorly fitted or top-dose-only effect; inactive = flat fitted curve, though single readings scatter.

Key:
Experiment in all cases: qHTS profiling for inhibitors of Plasmodium falciparum proliferation (AID 504749); also: nearly all actives have a fitted effect of over 60% in size
Conditions in all cases: P. falciparum in erythrocytes, SYBR Green DNA, 72 h; series mostly up to 12.8 µM
ATS189 = tested on: ATS189
In short: (§1)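 Infected RBCs, 0.3% parasitemia/2.5% Hct final; cpd 72 h, 37 C, 5% CO2; lysis buffer with saponin/triton/SYBR Green I, o/n RT dark; FI 485/535; norm. to artemisinin (0.29 uM) and DMSO.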

CP185 = tested on: CP185
In short: as §1

CP191 = tested on: CP191
In short: as §1

CP201 = tested on: CP201
In short: as §1

CP211 = tested on: CP211
In short: as §1

CP247 = tested on: CP247
In short: as §1

CP268 = tested on: CP268
In short: as §1

CP291 = tested on: CP291
In short: as §1

CP305 = tested on: CP305
In short: as §1

CP315 = tested on: CP315
In short: as §1

CP325 = tested on: CP325
In short: as §1

CP329 = tested on: CP329
In short: as §1

DIV30 = tested on: DIV30
In short: as §1

HB3 = tested on: HB3
In short: as §1

N140 = tested on: N140
In short: as §1

PC49 = tested on: PC49
In short: as §1

TAB113 = tested on: TAB113
In short: as §1

TAB165 = tested on: TAB165
In short: as §1

CP192 = tested on: CP192
In short: as §1

PC26 = tested on: PC26
In short: as §1
Potency is read from the fitted curve at half-maximal effect.

Row | SMILES | Potency (ATS189) | Potency (CP185) | Potency (CP191) | Potency (CP201) | Potency (CP211) | Potency (CP247) | Potency (CP268) | Potency (CP291) | Potency (CP305) | Potency (CP315) | Potency (CP325) | Potency (CP329) | Potency (DIV30) | Potency (HB3) | Potency (N140) | Potency (PC49) | Potency (TAB113) | Potency (TAB165) | Potency (CP192) | Potency (PC26)
1 | CCN(CC)CCOC(=O)[C@@H](Cc1cccc2ccccc12)C[C@@H]1CCCO1 | inactive | inactive | inactive | inactive | inactive | inactive | inactive | inactive | inactive | inactive | inactive | inactive | inactive | inactive | inactive | inactive | inactive | inactive | – | –
2 | CCC(=O)[C@@]1(C)[C@H](C)C[C@@H]2[C@@H]3CCC4=CC(=O)C=C[C@@]4(C)[C@H]3[C@H](O)C[C@]21C | inactive | inactive | inactive | inactive | inactive | inactive | inactive | inactive | inactive | inactive | inactive | inactive | inactive | inactive | – | inactive | inactive | inactive | inactive | inactive
3 | CCO[C@H]1O[C@@H]([C@H](COCc2ccccc2)OCc2ccccc2)[C@@H](OCc2ccccc2)[C@H]1O | – | inactive | inactive | inactive | inactive | inactive | inactive | inactive | inactive | inactive | inactive | inactive | – | – | – | inactive | inactive | – | inactive | –
4 | COc1ccc2c(c1)N(C[C@@H](C)CN(C)C)c1ccccc1S2 | inactive | inactive | inactive | inactive | inactive | inactive | inactive | inactive | inactive | inactive | inactive | inactive | – | inactive | inactive | inactive | inactive | inactive | inactive | –
5 | CCN(CC)[C@@H](C)CN1c2ccccc2Sc2ccccc21 | – | inactive | – | – | inactive | – | – | – | inactive | inactive | inactive | inactive | inactive | inactive | – | inactive | – | – | inactive | –
6 | CC=C(/C(=C/C)c1ccc(O)cc1)c1ccc(O)cc1 | inactive | inactive | inactive | inactive | inactive | inactive | inactive | inactive | inactive | inactive | inactive | inactive | inactive | inactive | inactive | inactive | inactive | inactive | inactive | inactive
7 | CCOC(=O)Oc1c(OC)cc(C(=O)O[C@H]2C[C@H]3CN4CCc5c([nH]c6cc(OC)ccc56)[C@@H]4C[C@H]3[C@@H](C(=O)OC)[C@@H]2OC)cc1OC | – | – | – | – | – | – | – | – | – | – | – | – | 7.21 µM (active) | – | 3.55 µM (active) | – | 3.98 µM (active) | 3.55 µM (active) | – | 5.73 µM (active)
8 | CCC(C)(C)C(=O)O[C@@H]1C[C@H](C)C=C2C=C[C@H](C)[C@@H](CC[C@H]3C[C@@H](O)CC(=O)O3)[C@H]21 | inactive | inactive | inactive | inactive | inactive | inactive | inactive | inactive | inactive | inactive | inactive | inactive | inactive | – | inactive | inactive | – | – | inactive | inactive
9 | CC1(C)OC2CC(=O)OC[C@@]23C1CC(=O)[C@]1(C)C3CC[C@@]2(C)C(c3ccoc3)OC(=O)C3O[C@@]321 (some centres not stated) | inactive | inactive | inactive | inactive | inactive | inactive | inactive | inactive | inactive | inactive | inactive | inactive | inactive | inactive | inactive | inactive | inactive | inactive | inactive | inactive
10 | COc1ccc2cc(C(C)CO)ccc2c1 (configuration not stated) | inactive | inactive | inactive | inactive | inactive | inactive | inactive | inactive | inactive | inactive | inactive | inactive | inactive | inactive | inactive | inactive | – | inactive | inactive | inactive
11 | COC(=O)N/N=C/C1=C[N+](=O)c2ccccc2[N+]1=O | inactive | inactive | inactive | inactive | inactive | inactive | inactive | inactive | inactive | inactive | inactive | inactive | inactive | inactive | inactive | inactive | inactive | inactive | inactive | inactive
12 | O=C1OC(CO)C(O)C(O)C1O (configuration not stated) | inactive | inactive | inactive | inactive | inactive | inactive | inactive | inactive | inactive | inactive | inactive | inactive | inactive | inactive | inactive | inactive | inactive | inactive | inactive | inactive
13 | CC1(C)SC2C(N3C(=O)C(c4ccccc4)NC3(C)C)C(=O)N2C1C(=O)O (configuration not stated) | inactive | inactive | inactive | inactive | inactive | inactive | inactive | inactive | inactive | inactive | inactive | inactive | inactive | inactive | inactive | inactive | inactive | inactive | inactive | inactive
14 | CC(C)=CCC[C@](C)(O)C1CC=C(C)CC1 (some centres not stated) | inactive | inactive | inactive | inactive | inactive | inactive | inactive | inactive | inactive | inactive | inactive | inactive | inactive | inactive | inactive | inactive | inactive | inactive | inactive | inactive
15 | COc1ccc2cc1Oc1ccc(cc1)CC1c3c(cc4c(c3Oc3cc5c(cc3OC)CCN(C)C5C2)OCO4)CCN1C (configuration not stated) | 4.47 µM (active) | 7.94 µM (active) | 5.01 µM (active) | – | 12 µM (active) | 5.62 µM (active) | 13.5 µM (active) | 12 µM (active) | 9.53 µM (active) | – | 12 µM (active) | – | – | 7.08 µM (active) | 3.16 µM (active) | – | 7.08 µM (active) | 3.98 µM (active) | – | 12 µM (active)
16 | COc1cc(C2c3cc4c(cc3C(O[C@@H]3OC5COC(c6cccs6)OC5C(O)C3O)C3COC(=O)C23)OCO4)cc(OC)c1O (some centres not stated) | 2.24 µM (active) | 2.24 µM (active) | 2.24 µM (active) | 4.78 µM (active) | 3.38 µM (active) | 2.24 µM (active) | 4.26 µM (active) | 4.26 µM (active) | 1.69 µM (active) | 3.79 µM (active) | 4.78 µM (active) | 4.26 µM (active) | 2.13 µM (active) | 3.16 µM (active) | 1 µM (active) | 4.47 µM (active) | 2.24 µM (active) | 1.41 µM (active) | 4.26 µM (active) | 3.79 µM (active)
17 | NC(C(=O)O)[C@@H]1CC(Cl)=NO1 (some centres not stated) | 2.82 µM (active) | 2.82 µM (active) | 2.51 µM (active) | 3.01 µM (active) | 2.69 µM (active) | 3.16 µM (active) | 1.51 µM (active) | 2.13 µM (active) | 1.51 µM (active) | 3.38 µM (active) | 2.69 µM (active) | 3.01 µM (active) | 3.38 µM (active) | 1.78 µM (active) | 1.26 µM (active) | – | 1 µM (active) | 1 µM (active) | 3.38 µM (active) | 1.9 µM (active)
18 | COC1C=CO[C@@]2(C)Oc3c(C)c(O)c4c(O)c(c(C=NN5CCN(C)CC5)c(O)c4c3C2=O)NC(=O)/C(C)=C\C=CC(C)C(O)[C@@H](C)C(O)C(C)[C@H](OC(C)=O)C1C (some centres not stated) | 1.58 µM (active) | 3.16 µM (active) | 2.82 µM (active) | 5.36 µM (active) | 4.26 µM (active) | 3.98 µM (active) | 4.78 µM (active) | 4.26 µM (active) | 3.79 µM (active) | 4.78 µM (active) | 4.78 µM (active) | 3.38 µM (active) | 0.536 µM (active) | 0.447 µM (active) | 0.199 µM (active) | 1.41 µM (active) | 0.316 µM (active) | 0.141 µM (active) | 4.26 µM (active) | 1.07 µM (active)
19 | C/C1=C2N=C(/C=C3N=C(/C(C)=C4\[N-]C(C)(C5N=C1C(C)(CCC(=O)NCC(C)OP(=O)([O-])O[C@H]1C(O)C(n6cnc7cc(C)c(C)cc76)O[C@@H]1CO)C5CC(N)=O)C(C)(CC(N)=O)C4CCC(N)=O)C(C)(CC(N)=O)C\3CCC(N)=O)C(C)(C)C/2CCC(N)=O.[CH2-]C1OC(n2cnc3c(N)ncnc32)C(O)C1O.[Co] (some centres not stated) | inactive | inactive | inactive | inactive | – | inactive | inactive | inactive | inactive | inactive | inactive | inactive | inactive | inactive | inactive | inactive | inactive | inactive | inactive | inactive
20 | CNC1CC(N)[C@H](O)[C@@H](O[C@@H]2OC(CO)C3OC4(OC(C(N)CO)C(O)C(O)C4O)O[C@@H]3[C@H]2O)C1O (some centres not stated) | inactive | inactive | inactive | inactive | inactive | inactive | inactive | inactive | inactive | inactive | inactive | inactive | inactive | inactive | inactive | inactive | inactive | inactive | inactive | inactive
21 | CC(C)C1CCC(C(=O)NC(Cc2ccccc2)C(=O)O)CC1 (configuration not stated) | inactive | inactive | inactive | inactive | inactive | inactive | inactive | inactive | inactive | inactive | inactive | inactive | inactive | inactive | inactive | inactive | inactive | inactive | inactive | inactive
22 | C[C@]12CCC(=O)C=C1CCC1C2C(=O)C[C@]2(C)C1CC[C@]2(O)C(=O)CO (some centres not stated) | inactive | inactive | inactive | inactive | inactive | inactive | inactive | inactive | inactive | inactive | inactive | inactive | inactive | inactive | inactive | inactive | inactive | inactive | inactive | inactive
23 | CN(C)CCCOC1C(C(O)CO)OC2OC(C)(C)O[C@@H]21 (some centres not stated) | inactive | inactive | inactive | inactive | inactive | inactive | inactive | inactive | inactive | inactive | inactive | inactive | inactive | inactive | inactive | inactive | inactive | inactive | inactive | inactive
24 | CN1CC(=O)N=C1N | inactive | inactive | inactive | inactive | inactive | inactive | inactive | inactive | inactive | inactive | inactive | inactive | inactive | inactive | inactive | inactive | inactive | inactive | inactive | inactive
